Measurements: the supplement of paper PMC11001985

UniProt Q9Y6N7, sequence (Q9Y6N7 whole entry): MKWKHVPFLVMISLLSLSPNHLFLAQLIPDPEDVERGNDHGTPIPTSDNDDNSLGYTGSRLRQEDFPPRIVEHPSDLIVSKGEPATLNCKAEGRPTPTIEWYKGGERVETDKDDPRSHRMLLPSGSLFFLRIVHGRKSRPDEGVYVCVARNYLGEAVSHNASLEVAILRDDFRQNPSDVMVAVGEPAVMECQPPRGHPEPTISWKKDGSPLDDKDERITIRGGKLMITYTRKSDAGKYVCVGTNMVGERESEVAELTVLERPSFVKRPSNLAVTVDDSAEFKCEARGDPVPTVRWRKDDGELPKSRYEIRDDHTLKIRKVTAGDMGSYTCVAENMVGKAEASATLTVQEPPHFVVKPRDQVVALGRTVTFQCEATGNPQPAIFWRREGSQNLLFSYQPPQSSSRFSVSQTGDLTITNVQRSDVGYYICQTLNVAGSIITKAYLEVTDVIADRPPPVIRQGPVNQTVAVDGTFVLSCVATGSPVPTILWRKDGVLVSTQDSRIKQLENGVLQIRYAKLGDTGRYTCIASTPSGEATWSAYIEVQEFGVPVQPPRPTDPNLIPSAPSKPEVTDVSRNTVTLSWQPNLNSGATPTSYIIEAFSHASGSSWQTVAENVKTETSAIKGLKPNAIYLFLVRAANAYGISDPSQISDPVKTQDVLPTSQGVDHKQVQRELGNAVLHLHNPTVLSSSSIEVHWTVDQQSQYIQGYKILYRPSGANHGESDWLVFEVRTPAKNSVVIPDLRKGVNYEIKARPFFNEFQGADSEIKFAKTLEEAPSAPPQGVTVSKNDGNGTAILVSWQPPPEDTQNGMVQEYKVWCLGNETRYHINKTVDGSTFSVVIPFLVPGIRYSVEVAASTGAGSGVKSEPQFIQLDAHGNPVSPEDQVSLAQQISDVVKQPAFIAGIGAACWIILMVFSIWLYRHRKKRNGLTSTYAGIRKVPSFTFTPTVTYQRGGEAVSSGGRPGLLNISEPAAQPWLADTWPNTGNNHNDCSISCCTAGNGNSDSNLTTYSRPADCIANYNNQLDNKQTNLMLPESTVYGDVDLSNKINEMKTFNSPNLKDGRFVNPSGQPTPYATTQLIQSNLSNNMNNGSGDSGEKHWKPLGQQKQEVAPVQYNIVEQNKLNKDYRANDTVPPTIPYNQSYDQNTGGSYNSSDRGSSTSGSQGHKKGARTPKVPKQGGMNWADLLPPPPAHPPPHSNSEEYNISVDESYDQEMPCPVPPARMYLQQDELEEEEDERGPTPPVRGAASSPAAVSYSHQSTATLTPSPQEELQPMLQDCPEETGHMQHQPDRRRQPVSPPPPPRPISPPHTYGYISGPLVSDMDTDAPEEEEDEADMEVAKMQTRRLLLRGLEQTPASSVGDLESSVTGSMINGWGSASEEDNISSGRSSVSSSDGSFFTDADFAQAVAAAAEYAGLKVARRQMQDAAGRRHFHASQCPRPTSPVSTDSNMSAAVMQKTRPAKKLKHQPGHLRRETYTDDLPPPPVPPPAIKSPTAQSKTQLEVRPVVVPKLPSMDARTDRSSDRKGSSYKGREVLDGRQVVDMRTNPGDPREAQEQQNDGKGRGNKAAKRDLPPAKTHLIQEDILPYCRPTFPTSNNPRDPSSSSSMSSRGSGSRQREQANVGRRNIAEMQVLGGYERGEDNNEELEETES
UniProt Q9Y490, sequence (Q9Y490 whole entry): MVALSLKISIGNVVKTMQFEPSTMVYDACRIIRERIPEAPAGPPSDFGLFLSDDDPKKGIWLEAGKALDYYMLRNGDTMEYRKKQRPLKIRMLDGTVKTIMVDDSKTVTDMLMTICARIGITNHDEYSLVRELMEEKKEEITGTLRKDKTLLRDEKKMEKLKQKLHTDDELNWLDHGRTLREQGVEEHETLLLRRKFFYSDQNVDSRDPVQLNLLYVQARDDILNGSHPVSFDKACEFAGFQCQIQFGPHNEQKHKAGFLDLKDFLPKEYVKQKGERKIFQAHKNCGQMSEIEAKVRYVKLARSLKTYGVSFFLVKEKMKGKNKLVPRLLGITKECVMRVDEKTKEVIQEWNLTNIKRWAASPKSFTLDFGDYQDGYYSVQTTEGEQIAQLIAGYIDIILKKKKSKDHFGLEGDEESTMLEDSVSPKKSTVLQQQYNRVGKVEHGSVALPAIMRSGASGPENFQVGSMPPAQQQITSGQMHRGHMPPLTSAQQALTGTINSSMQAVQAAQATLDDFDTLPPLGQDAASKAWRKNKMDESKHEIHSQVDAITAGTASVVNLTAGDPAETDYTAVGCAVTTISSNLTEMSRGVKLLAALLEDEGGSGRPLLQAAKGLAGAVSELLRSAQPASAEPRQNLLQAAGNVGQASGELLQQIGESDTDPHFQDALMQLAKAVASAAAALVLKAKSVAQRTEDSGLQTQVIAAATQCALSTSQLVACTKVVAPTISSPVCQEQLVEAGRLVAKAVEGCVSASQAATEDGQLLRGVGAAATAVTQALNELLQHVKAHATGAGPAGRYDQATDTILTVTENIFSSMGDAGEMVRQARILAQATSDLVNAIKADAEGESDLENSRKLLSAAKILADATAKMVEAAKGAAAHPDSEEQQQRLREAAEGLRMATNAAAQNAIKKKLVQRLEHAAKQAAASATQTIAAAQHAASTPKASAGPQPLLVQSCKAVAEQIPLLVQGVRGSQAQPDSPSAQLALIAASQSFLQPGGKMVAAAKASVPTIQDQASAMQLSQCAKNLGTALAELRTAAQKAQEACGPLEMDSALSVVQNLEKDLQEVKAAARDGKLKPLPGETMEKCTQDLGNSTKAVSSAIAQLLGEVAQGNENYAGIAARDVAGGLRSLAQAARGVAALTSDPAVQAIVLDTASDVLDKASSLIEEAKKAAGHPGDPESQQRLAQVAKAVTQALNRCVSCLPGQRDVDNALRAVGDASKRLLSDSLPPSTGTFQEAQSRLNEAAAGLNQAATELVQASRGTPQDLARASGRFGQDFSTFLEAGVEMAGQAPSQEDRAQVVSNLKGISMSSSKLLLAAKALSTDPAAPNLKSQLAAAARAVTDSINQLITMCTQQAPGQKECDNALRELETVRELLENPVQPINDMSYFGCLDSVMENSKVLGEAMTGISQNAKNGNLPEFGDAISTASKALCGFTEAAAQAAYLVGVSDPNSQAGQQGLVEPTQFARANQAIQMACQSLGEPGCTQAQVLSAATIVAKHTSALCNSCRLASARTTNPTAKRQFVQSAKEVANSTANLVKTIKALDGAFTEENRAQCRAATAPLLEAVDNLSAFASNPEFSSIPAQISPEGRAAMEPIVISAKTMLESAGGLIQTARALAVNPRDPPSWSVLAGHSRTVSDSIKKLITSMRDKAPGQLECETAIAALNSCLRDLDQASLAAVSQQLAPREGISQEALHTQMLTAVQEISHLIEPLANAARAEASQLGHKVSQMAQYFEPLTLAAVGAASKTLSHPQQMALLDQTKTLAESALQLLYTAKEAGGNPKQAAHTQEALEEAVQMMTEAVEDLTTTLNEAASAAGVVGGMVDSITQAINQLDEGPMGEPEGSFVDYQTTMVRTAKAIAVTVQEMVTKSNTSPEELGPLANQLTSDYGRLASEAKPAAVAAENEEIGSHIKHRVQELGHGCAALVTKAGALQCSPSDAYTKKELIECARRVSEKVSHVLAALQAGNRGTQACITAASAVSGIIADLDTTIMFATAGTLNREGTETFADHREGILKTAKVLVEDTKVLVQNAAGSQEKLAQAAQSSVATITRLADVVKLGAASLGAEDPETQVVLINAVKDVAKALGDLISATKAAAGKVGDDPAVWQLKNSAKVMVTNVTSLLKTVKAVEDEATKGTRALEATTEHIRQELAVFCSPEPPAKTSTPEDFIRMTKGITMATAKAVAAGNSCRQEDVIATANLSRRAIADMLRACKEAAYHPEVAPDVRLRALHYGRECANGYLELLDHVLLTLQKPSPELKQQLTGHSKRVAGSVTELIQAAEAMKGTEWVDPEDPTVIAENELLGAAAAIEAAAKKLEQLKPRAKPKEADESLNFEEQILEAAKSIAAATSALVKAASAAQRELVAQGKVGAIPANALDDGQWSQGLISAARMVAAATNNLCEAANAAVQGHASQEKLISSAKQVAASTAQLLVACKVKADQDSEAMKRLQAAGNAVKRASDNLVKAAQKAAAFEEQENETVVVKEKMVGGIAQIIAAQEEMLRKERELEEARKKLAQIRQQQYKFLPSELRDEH
UniProt P62258, sequence (P62258 whole entry): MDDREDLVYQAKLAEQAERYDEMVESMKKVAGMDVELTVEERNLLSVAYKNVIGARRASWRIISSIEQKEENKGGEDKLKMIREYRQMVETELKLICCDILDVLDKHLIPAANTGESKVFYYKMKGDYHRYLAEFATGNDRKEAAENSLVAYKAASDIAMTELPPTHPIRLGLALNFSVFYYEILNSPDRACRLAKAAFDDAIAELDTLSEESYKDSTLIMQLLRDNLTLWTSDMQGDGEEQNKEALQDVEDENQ
UniProt P62873, sequence (P62873 whole entry): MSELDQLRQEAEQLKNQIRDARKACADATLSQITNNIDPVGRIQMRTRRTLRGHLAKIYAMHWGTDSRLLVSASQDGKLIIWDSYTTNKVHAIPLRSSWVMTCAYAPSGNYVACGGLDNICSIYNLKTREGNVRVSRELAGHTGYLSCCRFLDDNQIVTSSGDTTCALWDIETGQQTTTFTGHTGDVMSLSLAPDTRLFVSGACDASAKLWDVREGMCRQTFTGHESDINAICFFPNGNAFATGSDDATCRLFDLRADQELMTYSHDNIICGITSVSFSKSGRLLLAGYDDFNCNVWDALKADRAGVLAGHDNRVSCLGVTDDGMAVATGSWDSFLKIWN
UniProt Q02978, sequence (Q02978 whole entry): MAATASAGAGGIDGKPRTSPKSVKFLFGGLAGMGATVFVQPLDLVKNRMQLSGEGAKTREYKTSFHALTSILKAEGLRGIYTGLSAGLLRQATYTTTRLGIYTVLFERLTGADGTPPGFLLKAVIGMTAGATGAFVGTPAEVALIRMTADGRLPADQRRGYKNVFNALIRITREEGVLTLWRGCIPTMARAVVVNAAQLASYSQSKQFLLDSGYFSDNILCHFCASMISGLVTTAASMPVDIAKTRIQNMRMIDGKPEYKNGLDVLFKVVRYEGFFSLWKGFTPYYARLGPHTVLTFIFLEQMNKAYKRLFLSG

Each target was assayed with C#CCNC(=O)CCSSCCC(=O)NCCc1ccc(C=O)c(C=O)c1 (assay: lysine labeling ratio R10:1 (500 µM / 50 µM probe), SILAC-ABPP in living cells; higher = lower intrinsic lysine reactivity toward the probe, active = 2 or less). Details: HeLa; probe concentrations 500 vs 50 µM.
In short: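 Measurements came from LC-MS/MS on a TIMS-TOF Pro of mixed SILAC light and heavy HeLa lysates after click to biotin-azide, trypsin digestion, neutravidin capture, DTT release and alkylation. Before lysis, the living cells sat in PBS at room temperature with 50 µM or 500 µM of an alkyne-tagged, disulfide-linked lysine probe, and labels were swapped forward and reverse. R per lysine is the median across both swap directions of the filtered median high-probe/low-probe MS1 peptide ratio. The cap is 20.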
“SLC25A11 (lysine site: K57) (UniProt Q02978)” was tested, and the “lysine labeling ratio R10:1” value was 1.95 (active). For “PTPRB (lysine site: K718) (UniProt P23467)”, the “lysine labeling ratio R10:1” value was 1.5 (active). With “LAMC1 (lysine site: K1567) (UniProt P11047)” the “lysine labeling ratio R10:1” value was 1.42 (active). With “PDCD6IP (lysine site: K690) (UniProt Q8WUM4)” the “lysine labeling ratio R10:1” value was 2.89 (inactive). In the case of UniProt P62873 (lysine site: K15), the “lysine labeling ratio R10:1” value is reported as 3.12 (inactive). For UniProt P62258 (lysine site: K12), the “lysine labeling ratio R10:1” value was 7.18 (inactive). For “MET (lysine site: K725) (UniProt P08581)”, the “lysine labeling ratio R10:1” value was 0.656 (active). In the case of UniProt P02533 (lysine site: K405), the “lysine labeling ratio R10:1” value is reported as 7.37 (inactive). In the case of “TLN1 (lysine site: K1332) (UniProt Q9Y490)”, the “lysine labeling ratio R10:1” value is reported as 5.83 (inactive). With “ROBO1 (lysine site: K137) (UniProt Q9Y6N7)” the “lysine labeling ratio R10:1” value was 5.8 (inactive). In the case of “DNAJB1 (lysine site: K21) (UniProt P25685)”, the “lysine labeling ratio R10:1” value is reported as 1 (active). In the case of “RPS27A (lysine site: K113) (UniProt P62979)”, the “lysine labeling ratio R10:1” value is reported as 1.38 (active). With “ROBO1 (lysine site: K297) (UniProt Q9Y6N7)” the “lysine labeling ratio R10:1” value was 3.3 (inactive). “EPHA2 (lysine site: K475) (UniProt P29317)” was tested, and the “lysine labeling ratio R10:1” value was 2.38 (inactive). With “NRP1 (lysine site: K407) (UniProt O14786)” the “lysine labeling ratio R10:1” value was 3.76 (inactive). In the case of “PLS3 (lysine site: K59) (UniProt P13797)”, the “lysine labeling ratio R10:1” value is reported as 1.41 (active). With “L1CAM (lysine site: K301) (UniProt P32004)” the “lysine labeling ratio R10:1” value was 4.21 (inactive). In the case of “TNKS1BP1 (lysine site: K1680) (UniProt Q9C0C2)”, the “lysine labeling ratio R10:1” value is reported as 2.22 (inactive). In the case of “ACSL3 (lysine site: K679) (UniProt O95573)”, the “lysine labeling ratio R10:1” value is reported as 2.71 (inactive). “RPL3 (lysine site: K250) (UniProt P39023)” was tested, and the “lysine labeling ratio R10:1” value was 2.54 (inactive). In the case of “ENG (lysine site: K291) (UniProt P17813)”, the “lysine labeling ratio R10:1” value is reported as 5.59 (inactive). In the case of “ACTN4 (lysine site: K437) (UniProt O43707)”, the “lysine labeling ratio R10:1” value is reported as 2.2 (inactive). “MCAM (lysine site: K182) (UniProt P43121)” was tested, and the “lysine labeling ratio R10:1” value was 3.4 (inactive).
